The panel holds about 83,000 compounds, 20% with a hit somewhere; the sample as a whole holds those more often.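 Single-dose data. Exposure time 48 hours. Values below 10 considered active.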 Activity calls are given as the source filed them.
These compounds were tested on HL-60(TB) leukemia (assay: NCI-60 one-dose screen, 48 h (100 = growth as untreated, 0 = no growth, -100 = all killed)). Conditions: 10 µM unless noted.

**Q.** With `C#CCC#CCN1CCC[C@H]1C(=O)NCC(=O)OC` as the compound, how does the growth read?
**A.** 105% (inactive)

**Q.** With `COc1cc2nc(Cl)nc(Nc3cccc(C4=Nc5c(N)nc(N)nc5NC(c5ccccc5)C4)c3)c2cc1OC` (stereo unspecified) as the compound, how does the growth read?
**A.** 66.4% (inactive)

**Q.** `O=C(CSc1nc2ccccc2c(=O)n1-c1ccccc1)N/N=C/c1ccc(Oc2ccc(Cl)cc2)cc1` was tested. Which growth did it give?
**A.** 106% (inactive)

**Q.** For `CC(=O)c1c([Si](C)(C)C)c2cc(C#N)ccn2c1C(=O)c1ccc(Br)cc1`, which growth is on record?
**A.** 97.8% (inactive)

**Q.** For `NS(=O)(=O)c1ccc(CCn2c(-c3ccc(C(=O)O)cc3)nc(-c3ccccc3)c2-c2ccccc2)cc1`, which growth is on record?
**A.** 101% (inactive)

**Q.** For `Oc1[nH]c2ccc(Cl)cc2c1N=Nc1nc(N=Nc2c(O)[nH]c3ccc(Cl)cc23)nc(N2CCCCC2)n1`, which growth is on record?
**A.** 71.5% (inactive)

**Q.** `N/C(=N\OC(=O)CSc1nc2ccccc2s1)c1ccc2ccccc2c1` was tested. Which growth did it give?
**A.** 105% (inactive)

**Q.** For `O=c1[nH][nH]c(-c2ccc(F)cc2)c1-c1nc2ccccc2s1`, which growth is on record?
**A.** 103% (inactive)

**Q.** How did the growth turn out when `Cc1ccc2ccc3ccc(C)nc3c2n1.Cc1ccc2ccc3ccc(C)nc3c2n1.Oc1c(Cl)cc(Cl)c2ccc(CN3CCCCC3)nc12.[Ru]` was run?
**A.** -52.1% (active)

**Q.** `CCNC(=O)N1CCc2cc(OC)c(OCCc3ccc(OC)nc3)cc2C1c1ccc(C)cc1C` (stereo unspecified) was tested. Which growth did it give?
**A.** 8.48% (active)

**Q.** How did the growth turn out when `O=C(/C=C/Nc1ccc(S(=O)(=O)O)cc1)c1ccc(F)cc1` was run?
**A.** 102% (inactive)

**Q.** `Cc1ccc(N2CCN(C3=C(Cl)C(=O)c4ncccc4C3=O)CC2)cc1` was tested. Which growth did it give?
**A.** 3.39% (active)

**Q.** Which growth does the source give for `C/C(=C(/c1ccc(O)cc1)c1ccc(OCCN(C)C)cc1)c1ccc(Cl)cc1` here?
**A.** 21.8% (inactive)

**Q.** For `COc1cc(O)c2c(c1)[C@H]1O[C@@H]1C[C@H](O)[C@H](O)C(=O)/C=C\C[C@H](C)OC2=O`, which growth is on record?
**A.** 0.185% (active)

**Q.** For `O=S(=O)(NCCCNc1nccc(-n2cnc3ccccc32)n1)c1ccc(F)cc1`, which growth is on record?
**A.** 90.9% (inactive)

**Q.** For `CNC(=O)c1cc(N2CCc3cc(NC(=O)Nc4ccc(Cl)c(C(F)(F)F)c4)ccc32)ccn1`, which growth is on record?
**A.** 50.3% (inactive)

**Q.** For `CCCC(=O)NC(c1cccnc1)c1cc(C(C)=O)c2cccnc2c1O` (stereo unspecified), which growth is on record?
**A.** 24.9% (inactive)

**Q.** How did the growth turn out when `C#CCOc1ccccc1C(OC(=O)c1ccccc1)C(=O)NC(C)(C)C(C)(C)C` (stereo unspecified) was run?
**A.** 95.1% (inactive)

**Q.** For `CCN(CC)Cc1c(-c2cccc(OC(F)(F)F)c2)[nH]c2ccc(N3CCCC3)cc2c1=O`, which growth is on record?
**A.** 72.9% (inactive)

**Q.** With `C#Cc1nc(/C=C/CCCCCCC(=O)NO)cs1` as the compound, how does the growth read?
**A.** -64.8% (active)

**Q.** How did the growth turn out when `COc1ccc(C(C)=C(c2ccc(OCCN(C)C)cc2)c2ccc(OCCN(C)C)cc2)cc1` was run?
**A.** -63.3% (active)

**Q.** With `Cn1cc2c(c1)-c1c(sc3nc(-c4ccc(NC(=O)Nc5cc(C(C)(C)C)on5)cc4)cn13)CC2` as the compound, how does the growth read?
**A.** 12.4% (inactive)

**Q.** Which growth does the source give for `COc1cc2c(cc1OC)C(Sc1ccc(C)cc1)c1c(nc(N)c(C#N)c1N)O2` (stereo unspecified) here?
**A.** -19% (active)

**Q.** Which growth does the source give for `Fc1cc(F)cc(NNC(=S)c2ccccc2)c1` here?
**A.** 30.5% (inactive)

**Q.** For `CCCCCc1ccc(S(=O)(=O)Nc2cc(-c3csc(NC(=O)CN4CCN(CCO)CC4)n3)ccc2OC)cc1`, which growth is on record?
**A.** -40.5% (active)

**Q.** For `O=C1[C@H]2Cc3c([nH]c4ccccc34)[C@@H](c3ccc(Br)cc3)N2C(=O)CN1C1CCN(Cc2ccccc2)CC1`, which growth is on record?
**A.** -28.4% (active)

**Q.** With `COc1ccc(-c2csc(N/N=C/c3c(-c4ccc(S(C)(=O)=O)cc4)nc4ccccn34)n2)cc1` as the compound, how does the growth read?
**A.** 103% (inactive)

**Q.** Which growth does the source give for `O=C(NNc1nc2cc(F)c(F)cc2n2cccc12)c1cccnn1` here?
**A.** -2.31% (active)

**Q.** With `COc1cc(Cn2cc3c(c2)-c2onc(CN4CCCC4)c2CC3)cc(OC)c1OC` as the compound, how does the growth read?
**A.** 99% (inactive)

**Q.** How did the growth turn out when `COc1ccc(C(=O)/C=C/c2ccc(OCc3ccc(C)cc3)c(OC)c2)cc1OC` was run?
**A.** 40.7% (inactive)

**Q.** Which growth does the source give for `Cc1ccc(C(=O)Nc2ccc(CNCCN3CCNCC3)c(C(F)(F)F)c2)cc1C#Cc1cnc2cccnn12` here?
**A.** -54.7% (active)

**Q.** For `C#C[C@]1(O)CC[C@H]2[C@@H]3CC=C4c5sc(Nc6cc(OC)ccc6OC)nc5CC[C@]4(C)[C@H]3CC[C@@]21C`, which growth is on record?
**A.** -5.2% (active)

**Q.** `O=C1Nc2ccccc2/C1=C/c1ccc(CO)n1-c1ccc(Cl)cc1` was tested. Which growth did it give?
**A.** 15.8% (inactive)

**Q.** With `COc1ccc2[nH]cc(-c3nn4cc(-c5ccncc5)nc4s3)c2c1` as the compound, how does the growth read?
**A.** 54.9% (inactive)

**Q.** `C=C1CC[C@@H]2[C@]3(C)COC(c4ccccc4)O[C@@H]3CC[C@@]2(C)[C@@H]1C/C=C1/C(=O)OC[C@H]1O` (stereo partly specified) was tested. Which growth did it give?
**A.** 48.9% (inactive)

**Q.** With `CC(=O)C1=C(C)NC(NN)=NC1c1cccc(Cl)c1` (stereo unspecified) as the compound, how does the growth read?
**A.** 115% (inactive)
